Hits are enriched below; roughly 1.5% of the tested compounds scored in any of these assays.
DUSP3 inh: VHR1 phosphatase inhibitors, primary screen, biochemical, absorbance, uHTS. Dual specificity protein phosphatase 3 (Homo sapiens), P51452. recombinant VHR phosphatase, pNPP absorbance. inhibition, % at 13.3 µM. 290,000 compounds, 0.52% hits; in the data active = inhibition above about 50%
Target sequence (P51452 whole entry, looked up): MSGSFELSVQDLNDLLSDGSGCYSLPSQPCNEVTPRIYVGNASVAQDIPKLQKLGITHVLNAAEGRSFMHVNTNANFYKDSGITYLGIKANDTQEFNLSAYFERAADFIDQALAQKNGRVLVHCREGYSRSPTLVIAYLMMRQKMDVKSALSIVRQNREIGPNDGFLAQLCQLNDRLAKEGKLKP
RN4220 kill: growth inhibition of S. aureus RN4220, primary screen, OD600; 16 h; inhibition, % (test concentration not listed); 330,000 compounds, 0.33% hits; in the data active = inhibition above about 85%
PriA SSB inh: inhibitors of Klebsiella pneumoniae PriA binding to SSB C-terminal tail, primary screen, biochemical, AlphaScreen; PriA–SSB C-terminal tail interaction (Klebsiella pneumoniae); AlphaScreen SSBct-PriA binding, biotinylated peptide; inhibition, % at 33 µM; 430,000 compounds, 0.6% hits; AID 1272365, 2023; in the data active = inhibition mostly above about 37%, no sharp cut-off; inactive = mostly below about 20%
CCHF vOTU inh: CCHFV vOTU protease inhibitors, primary screen, biochemical, Pep-AMC substrate, fluorescence; Crimean-Congo hemorrhagic fever virus L polyprotein viral ovarian tumor (vOTU) protease …; inhibition, % at 11.5 µM; 370,000 compounds, 0.55% hits; AID 651958, 2012; in the data active = inhibition above about 30%
ugtP null kill: growth inhibition of ugtP-null S. aureus, primary screen, RN4220 ugtP deletion, OD600 | growth inhibition, % (no concentration beside the values) | 16 h | 330,000 compounds, 0.54% hits; in the data active = growth inhibition above about 68%
A number is an active result; n = inactive; x = not tested or not shown; + = active, no number; ! = not confirmed by another sample.

SMILES	DUSP3 inh	RN4220 kill	PriA SSB inh	CCHF vOTU inh	ugtP null kill
Cc1ccc2c(c1)[C@H](c1ccc(F)cc1)N(C(=O)C1(c3ccc(Cl)cc3)CCCC1)CC(=O)N2	x	x	n	x	x
CSc1nnc(-c2cccc(S(=O)(=O)N3CCOCC3)c2)o1	x	x	n	x	x
CCOCCCNC(=O)c1cc2cc3cc(OC)ccc3nc2o1	53.0	n	n	n	n
S=C(Nc1ccc(Cl)cc1)c1nc2ccccc2[nH]1	n	99	n	n	96
COc1cc(/C=N/N2CCCCC2)cc([N+](=O)[O-])c1O	60	x	x	n	x
COc1ccc(N2CCN(C(=O)c3ccc(CS(=O)Cc4ccc(Cl)cc4)o3)CC2)cc1 (centres undefined)	n	n	n	n	99
O=C(Nc1nc(-c2cccs2)cs1)c1ccc(Cl)s1	n	n	n	n	94
Cc1noc(C)c1CC(=O)NC[C@H](O)c1cccc2ccccc12	x	x	n	x	x
N#C/C(=C(/O)COC(=O)c1ccccc1O)c1nc2ccccc2s1	n	x	n	n	x
C=CCn1nc([N+](=O)[O-])nc1Sc1cccc2cccnc12	n	n	102.4	x	n
O=C1Nc2ccccc2/C1=C\C(=O)c1ccccc1	n	98.2	n	n	97.6
NC1=NCC(Cc2ccc(O)cc2)N1CCc1cccc2ccccc12 (centres undefined)	x	n	x	x	100!
CC(Cc1ccccc1)[n+]1cc(N=C([O-])Nc2ccccc2)on1 (centres undefined)	x	x	n	x	x
Cc1ccc(C(=O)c2ccc(C)cc2)cc1	n	n	n	n	n
CC1(C)CC(=NNC(=S)Nc2ccccc2F)c2cc(O)ccc2O1	x	n	45.2	x	n
O=C(NC1CCN(C(=O)Nc2cccc(F)c2)CC1)c1ccco1	n	x	58	n	x
Cc1noc(C)c1COc1ccc(C(=O)N2CCN(c3cccc(Cl)c3)CC2)cc1	x	n	n	n	n
CC(C)C(=O)NNC(=O)c1ccccn1	n	n	n	n	n
O=C(Nc1ccccc1-c1csc(-c2ccccc2F)n1)c1ccco1	x	x	n	x	x
Cc1cc(C)c(S(=O)(=O)N2CCN(C(=O)c3c(C)nn(-c4ccccc4)c3Cl)CC2)c(C)c1	x	n	44	n	n
O=C(Nc1c[nH]c(=O)[nH]c1=O)c1cccc([N+](=O)[O-])c1	56	n	n	n	n
CCc1ccc(C2=NN(C(=O)OC)C(O)(C(F)(F)F)C2)cc1 (centres undefined)	52	n	n	n	n
COc1cccc(C=NNc2snc(SC)c2C#N)c1O	x	96	n	x	96
NC1=NC[C@H](Cc2ccc(O)cc2)N1CCC12CC3CC(CC(C3)C1)C2	n	x	n	n	x
COc1ccccc1CCNC(=O)CSc1ccc(-c2ccc3c(c2)OCO3)nn1	x	x	67.0	x	x
SMILES	DUSP3 inh	RN4220 kill	PriA SSB inh	CCHF vOTU inh	ugtP null kill
O=C(N/N=C/c1cccc2cccnc12)c1ccccc1Br	x	x	+	x	x
CNC(=S)NNC(=O)c1ccccn1	x	x	152	x	x
Cc1cccc(NC(=O)CSc2cccc3cccnc23)c1	n	n	49.0	n	n
N#C/C(=C\c1c[nH]c2ccccc12)C(N)=O	n	n	n	n	n
CCOc1cccc(OCC)c2c(C)[n+](CC3CCCO3)c(C)c1-2 (centres undefined)	52	n	n	x	n
COC(=O)C(O)(c1ccc(NC(=S)NC(=O)c2ccc(Cl)cc2Cl)c(C)c1)C(F)(F)F (centres undefined)	n	n	n	n	n
CCC1C2CC3C4N(C)c5ccccc5C45CC(C2C5O)N3C1O (centres undefined)	x	n	x	n	n
CC(C)CNS(=O)(=O)c1ccc2nc(NC(=O)c3ccccn3)sc2c1	x	x	96	x	x
CC(=O)N1CCc2c(sc(NC(=O)c3ccc([N+](=O)[O-])o3)c2C(N)=O)C1	x	x	x	47	x
CCOc1ccc2nc(N3CCCC(C(=O)NC4CCCC4)C3)sc2c1 (centres undefined)	52.7	n	n	n	n
CC1([N+](=O)[O-])COP(=O)(Nc2cccc(F)c2)OC1 (centres undefined)	x	x	n	n	x
CN(C)CCNc1cccc2sc3ccc(O)cc3c(=O)c12	x	x	x	n	x
CC(C)NC(=O)c1ccc(=O)n(C)n1	x	x	n	x	x
Cc1c(C(=O)N(Cc2ccc(Cl)cc2)C2CCS(=O)(=O)C2)oc2ccccc12 (centres undefined)	n	n	n	n	n
COc1cccc(N2C[C@@H](C(=O)Nc3c(C(=O)Nc4ccc5c(c4)OCCO5)oc4ccccc34)CC2=O)c1	x	x	69.0	x	x
CCCCCCCCC(=O)N1CCN(c2cc3c(cc2F)c(=O)c(C(=O)O)cn3CC)CC1	n	n	n	n	n
COc1ccccc1CNC(=O)CSc1ccc(-c2ccccc2OC)nn1	x	x	n	x	x
COc1ccc(C(N)=NOC(=O)Cc2ccccc2[N+](=O)[O-])cc1	x	x	n	x	x
Cc1ccccc1S(=O)(=O)N1C(c2ccc(Cl)cc2)CC=C(C(=O)O)C1c1ccccc1 (centres undefined)	x	n	x	x	n
Cc1nccn1-c1cc(NC(=O)Cc2cccc3ccccc23)ncn1	x	x	n	x	x
COc1ccc(-c2cc(COC(=O)CC3CCCCC3)no2)cc1	x	x	n	x	x
N#Cc1ccccc1CSc1nc2ccsc2c(=O)n1Cc1ccccn1	n	n	n	n	n
O=C(NCc1ccc([C@@H](O)c2cccs2)s1)C(=O)NCc1ccccc1Cl	x	x	n	x	x
CN(CCO)c1ncnc2nc[nH]c12	n	n	104	n	n
COCCn1c(SCc2nc(-c3cccc(Cl)c3)oc2C)nc2ccccc2c1=O	x	x	n	x	x
SMILES	DUSP3 inh	RN4220 kill	PriA SSB inh	CCHF vOTU inh	ugtP null kill
Clc1ccc(-c2cnnc(-c3ccccn3)n2)cc1	x	n	58.4	n	n
O=C(COc1ccc(Cl)cc1)NCCCn1nc(-c2cccnc2)ccc1=O	x	x	n	x	x
CCCCC(=O)NC(=S)Nc1ccccc1N1CCCCC1	n	n	n	n	83.8
O=c1oc2ccccc2c(Nc2ccccc2O)c1[N+](=O)[O-]	n	n	n	n	n
COc1ccc(-c2cc3nc(-c4ccccc4)cc(N4CCCC(O)C4)n3n2)cc1 (centres undefined)	n	n	n	n	n
COc1ccccc1NC(=O)NCCc1ccc2c(c1)CCCN2C	x	x	56	x	x
O=C(CCCC(=O)Nc1cccc(Br)c1)NN=Cc1cc([N+](=O)[O-])ccc1O	x	88	n	x	n
CCn1c(COc2cccc3ccccc23)nnc1SCC(=O)OC1CCCCC1	n	99	n	n	99
Cn1c(O)c(N=NC(=O)CNC(=O)c2ccccc2)c2cc(Br)ccc21	n	n	n	n	n
COc1ccc(OCCN2CCC(C(=O)NC(c3ccc(F)cc3)c3ccc4ccccc4n3)CC2)cc1 (centres undefined)	x	x	x	n	x
COC(=O)C(O)(c1ccc(NC(=S)NC(=O)c2ccc(Cl)cc2Cl)cc1)C(F)(F)F (centres undefined)	n	n	n	n	86
O=C(Oc1cccc(OC(=O)c2ccco2)c1)c1ccco1	56	n	n	n	n
CS(=O)(=O)N1CCN(Cc2nc3ccccc3n2Cc2ccccc2)CC1	x	x	n	x	x
COC(=O)Cc1nnc(NC(=O)C(C)C)s1	n	n	n	n	n
Cc1nnc(SCC2=C(C(=O)O)N3C(=O)C(NC(=O)c4cccc(F)c4F)C3SC2)s1 (centres undefined)	n	100	n	n	101

Source: PubChem (several laboratories)
